IL-1B inflam inh = qHTS for Inhibitors of Inflammasome Signaling: IL-1-beta AlphaLISA Primary Screen; 4.7% of 360,000 active; activity change, % at 57.5 µM; AID 743279, 2014; THP-1 LPS/ATP IL-1B secretion, AlphaLISA, 16 h; hits give low values; in the data active = activity change below about -50%; inconclusive = mostly about -30% to -49%
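Secreted IL-1B measured by AlphaLISA bead assay after 16 h compound exposure of THP-1 cells; compounds (final up to 57.5 uM) added 1 h before LPS (250 ng/mL) and ATP (1.25 mM) stimulation; lower signal means less secretion.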
DT40 TDP1 CPT = qHTS for Inhibitors of human tyrosyl-DNA phosphodiesterase 1 (TDP1): qHTS in cells in presence of CPT; Potency, µM (titrated, usually from 46.2 µM), actives largely listed as inhibitors; 12% of 420,000 active; chicken DT40 Tdp1-/-;hTDP1 cells + 20 nM CPT, ATP luminescence, 48 h; note: nearly all actives have a fitted effect of over 55% in size
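Chicken DT40 Tdp1-/- cells stably complemented with human TDP1 were seeded at 400 cells/well in medium containing 20 nM camptothecin, exposed to pin-transferred compounds, and grown at 37 °C for at least 48 hr. Viability was read as ATP luminescence.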
SW480 rereplic = A quantitative high throughput screen for small molecules that induce DNA re-replication in SW480 colon adenocarcinoma cells | SW480 DNA re-replication, Hoechst DNA content imaging, 48 h | 1.8% of 340,000 active | Potency, µM (top dose mostly 46.1 µM), hits mostly activators | AID 624297, 2012; note: nearly all actives have a fitted effect of over 55% in size
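250 cells/well; 23 nL cpd via pin tool; 48 hr, 37 C, 5% CO2; Hoechst 40 min; imager read of total nuclear intensity, ex 405/em 500-530 nm.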
Chronic BCR inh = qHTS Assay to Find Inhibitors of Chronic Active B-Cell Receptor Signaling | ABC-DLBCL IkBa-CBG/CBR reporter, luminescence ratio, 4 h | Potency, µM (highest dose often 46.1 µM), hits mostly inhibitors | 0.05% of 340,000 active | AID 493014, 2011; active = well fitted inhibition curve with a large enough effect in the signal ratio, with a control signal flat, not every such curve was filed as active; inconclusive = small, poorly fitted or top-dose-only effect, or effect the other way, or a change in a side signal; the % refers to the signal ratio
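Doxycycline induced both beetle luciferases in TMD8 lymphoma cells; IKK-driven degradation limits the IkappaBalpha-fused green signal, while red luminescence normalises for cell number and nonspecific effects. Compounds tested up to 46 uM, 4 hrs.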
MCF10A rereplic = A quantitative high throughput screen for small molecules that induce DNA re-replication in MCF 10a normal breast cells. MCF 10A DNA re-replication, Hoechst nuclear intensity, 48 h. Potency, µM (series often up to 46.1 µM), actives largely listed as activators. 2.9% of 350,000 active. AID 624296, 2012; note: nearly all actives have a fitted effect of over 50% in size
TDP1 cell noCPT = qHTS for Inhibitors of human tyrosyl-DNA phosphodiesterase 1 (TDP1): qHTS in cells in absence of CPT; DT40 Tdp1-/- hTDP1 cells, no CPT, ATP luminescence, 48 h; Potency, µM (top dose mostly 46.2 µM), hits mostly inhibitors; 15% of 420,000 active; AID 686978, 2013; note: nearly all actives have a fitted effect of over 55% in size
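No-CPT arm: Tdp1-/-;hTDP1 DT40 cells (400/well) plus compounds, incubated ≥48 hr at 37 °C. Readout CellTiter-Glo luminescence.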
Large screens that a line does not name were inactive. This is a sample that favours compounds with a hit; in the whole collection about 19% have one here. Unless noted, calls come from the whole dose curve; as a rule, active = well fitted curve in the direction sought with a large enough effect; inconclusive = small, poorly fitted or top-dose-only effect, or another doubt; inactive = no such curve, though single readings can be large; an effect the other way counts as inactive or inconclusive.

CCN(C(=O)C1CCN(c2nc(-c3ccc(OC)cc3)no2)CC1)c1ccc(OC)cc1	DT40 TDP1 CPT inconclusive, Chronic BCR inh inconclusive, TDP1 cell noCPT 16µM
C[C@]12N[C@H](Cc3ccccc31)c1ccccc12	DT40 TDP1 CPT inconclusive, TDP1 cell noCPT inconclusive (no result: Chronic BCR inh)
CN1[C@H](CC(=O)c2ccccc2)CCC[C@H]1C[C@H](O)c1ccccc1	none (no result: IL-1B inflam inh, SW480 rereplic, Chronic BCR inh, MCF10A rereplic)
CCn1c(SCC(=O)Nc2nc(-c3ccccc3)cs2)nnc1-c1ccccc1O	DT40 TDP1 CPT inconclusive, Chronic BCR inh inconclusive
CC(=O)c1cccc(NC(=O)N2C[C@H]3C[C@@H](C2)c2cccc(=O)n2C3)c1	none
Nc1nc2c(s1)CCCCCCCCCC2	MCF10A rereplic inconclusive, TDP1 cell noCPT inconclusive
Cc1c(C(=O)NCc2ccc(Cl)c(Cl)c2)sc(=O)n1Cc1ccc(S(=O)(=O)N(C)C)cc1	DT40 TDP1 CPT 8.2µM, TDP1 cell noCPT 15µM (no result: SW480 rereplic, Chronic BCR inh, MCF10A rereplic)
COC(=O)C1=C(c2ccc(C(C)=O)cc2)C[C@@H]2CC[C@H]1N2C(=O)NC1CCCCC1	DT40 TDP1 CPT inconclusive, TDP1 cell noCPT inconclusive
COc1ccc(C2c3c(nc(C)[nH]c3=O)Oc3c2c(=O)oc2ccccc32)cc1 (configuration not stated)	none
COC1/C=C/C=C(\C)Cc2cc(O)c(Cl)c(c2)N(C)C(=O)CC(OC(=O)C(C)C)C2(C)OC2C(C)C2CC1(O)NC(=O)O2 (configuration not stated)	DT40 TDP1 CPT 0.016µM, SW480 rereplic inconclusive, MCF10A rereplic inconclusive, TDP1 cell noCPT 0.15µM (no result: Chronic BCR inh)
CC[N+]12CCC(CC1)C(=C(c1ccccc1)c1ccccc1)C2	DT40 TDP1 CPT inconclusive, Chronic BCR inh inconclusive, TDP1 cell noCPT 16.4µM
COC(=O)C1=C(c2cccc(OCc3ccccc3)c2)C[C@@H]2CC[C@H]1N2C(=O)NCCOc1ccccc1	DT40 TDP1 CPT inconclusive, Chronic BCR inh inconclusive, MCF10A rereplic 13µM, TDP1 cell noCPT 21µM
O=C1/C(=C/c2cccc([N+](=O)[O-])c2)N2CCC1CC2	IL-1B inflam inh -67.7, Chronic BCR inh inconclusive
COc1cc(O)c(C(=O)O)c(-c2cc(O)c(O)cc2C)c1	DT40 TDP1 CPT 4.6µM, Chronic BCR inh inconclusive, MCF10A rereplic inconclusive, TDP1 cell noCPT 16µM
CN(C)c1ccc(C2C3C=CC(C3)C2(C#N)C(=O)O)c(Br)c1 (configuration not stated)	none
COc1cc(CN2CC(C)OC(C)C2)cc(OC)c1 (configuration not stated)	SW480 rereplic inconclusive (no result: Chronic BCR inh)
COc1ccc(-n2c(O)c(C=NCCN(C)C)c(=O)[nH]c2=O)cc1	none
CCN(C(=O)CSc1ncccc1C(=O)Oc1cccc([N+](=O)[O-])c1)c1cccc(C)c1	IL-1B inflam inh -55, MCF10A rereplic inconclusive, TDP1 cell noCPT inconclusive
COc1cc2cc(C(=O)N3CC(COS(C)(=O)=O)c4ccc(O)cc43)[nH]c2c(OC)c1OC (configuration not stated)	IL-1B inflam inh -99 (no result: Chronic BCR inh)
CCN(CCO)CCn1c(Cc2ccccc2)nc2c1c(=O)n(C)c(=O)n2C	none (no result: IL-1B inflam inh, SW480 rereplic, Chronic BCR inh, MCF10A rereplic)
O=C1/C(=C\c2ccc(Cl)cc2Cl)N2CCC1CC2	Chronic BCR inh inconclusive, TDP1 cell noCPT inconclusive
CCOC(=O)c1cccc(C2=C(CNC(=O)c3nccs3)[C@H]3CC[C@@H](C2)N3Cc2ccccc2)c1	DT40 TDP1 CPT 14.6µM, TDP1 cell noCPT 23.1µM (no result: SW480 rereplic, Chronic BCR inh, MCF10A rereplic)
CCOC(=O)c1sc(NC(=O)c2cccc(S(=O)(=O)N3CCN(C)CC3)c2)cc1C	Chronic BCR inh inconclusive, TDP1 cell noCPT inconclusive
O=C(CNC(=O)c1ccco1)OCN1C(=O)c2ccccc2C1=O	DT40 TDP1 CPT inconclusive, TDP1 cell noCPT inconclusive
Cc1ccc(S(=O)(=O)N(C)N=O)cc1	none
O=c1c2ccccc2nc(-c2ccccc2)n1-c1ccccc1	DT40 TDP1 CPT inconclusive, TDP1 cell noCPT 8.2µM
COC(=O)C1=C(c2cccc(OCc3ccccc3)c2)C[C@@H]2CC[C@H]1N2C(=O)NCc1cccc(F)c1	DT40 TDP1 CPT inconclusive, TDP1 cell noCPT inconclusive
CCCCCCCCCCCCCCCC(=O)O[C@@H]1[C@@H](O)[C@@H](O)[C@@H]([C@H](NC(=O)[C@@H]2C[C@@H](CCC)CN2C)[C@H](C)Cl)O[C@@H]1SC	DT40 TDP1 CPT 24µM, TDP1 cell noCPT inconclusive (no result: IL-1B inflam inh, SW480 rereplic, Chronic BCR inh, MCF10A rereplic)
CCN[C@@H](C)Cc1ccccc1	none (no result: IL-1B inflam inh, SW480 rereplic, Chronic BCR inh, MCF10A rereplic)
Cc1ccc(CCNC(=O)c2cc3cc(S(=O)(=O)N4CCCCC4)ccc3n2C)cc1	DT40 TDP1 CPT 7.3µM, TDP1 cell noCPT 2.9µM (no result: IL-1B inflam inh, SW480 rereplic, Chronic BCR inh, MCF10A rereplic)
CCOC(=O)C(O)(c1ccc(N(C)C(=O)c2ccc(Cl)c(Cl)c2)cc1)C(F)(F)F (configuration not stated)	DT40 TDP1 CPT 21µM, Chronic BCR inh inconclusive, TDP1 cell noCPT 13µM
CC(=O)OC1CC(OC2C(O)CC(OC3C(O)CC(OC4CCC5(C)C(CCC6C5CC(O)C5(C)C(C7=CC(=O)OC7)CCC65O)C4)OC3C)OC2C)OC(C)C1OC1OC(CO)C(O)C(O)C1O (configuration not stated)	IL-1B inflam inh -66, DT40 TDP1 CPT 1.3µM, SW480 rereplic 1.8µM, MCF10A rereplic 0.18µM, TDP1 cell noCPT 0.65µM (no result: Chronic BCR inh)
O=C(NCc1cccnc1)c1c[nH]c2cc3c(cc2c1=O)OCCO3	DT40 TDP1 CPT 10µM, Chronic BCR inh inconclusive, TDP1 cell noCPT 5.8µM
COc1ccc(N2CCc3c(C)nc4c(OC)cc(OC)cc4c32)cc1	DT40 TDP1 CPT 23µM, Chronic BCR inh inconclusive, MCF10A rereplic inconclusive, TDP1 cell noCPT 15µM (no result: IL-1B inflam inh)
COC(=O)C1=C(c2ccc3ccccc3c2)C[C@@H]2CC[C@H]1N2C(=O)NC1CCCCC1	DT40 TDP1 CPT inconclusive, Chronic BCR inh inconclusive, MCF10A rereplic inconclusive, TDP1 cell noCPT 16.4µM
COc1ccc(C#Cc2ccc3c(c2)O[C@H](CN(C)S(=O)(=O)c2ccccc2F)[C@H](C)CN([C@H](C)CO)S3(=O)=O)cc1	IL-1B inflam inh inconclusive, DT40 TDP1 CPT inconclusive, TDP1 cell noCPT 21µM (no result: SW480 rereplic, Chronic BCR inh, MCF10A rereplic)
Cc1nccn1-c1c([N+](=O)[O-])c(=O)n(C)c2ccccc12	IL-1B inflam inh -92, Chronic BCR inh inconclusive, MCF10A rereplic 10µM
C[C@@H]1O[C@H](O[C@@H]2C=C3CC[C@H]4[C@@H](CC[C@]5(C)[C@@H](c6ccc(=O)oc6)CC[C@]45O)[C@@]3(C)CC2)[C@@H](O)[C@H](O)[C@@H]1O	SW480 rereplic inconclusive (no result: IL-1B inflam inh, DT40 TDP1 CPT, Chronic BCR inh, TDP1 cell noCPT)

Bioassay records deposited in PubChem BioAssay by National Center for Advancing Translational Sciences (NCATS).
